Laboratory results published in PubChem BioAssay (NCI).
About 83,000 compounds went through this panel and 20% of them were active in at least one assay; those are over-represented in the sample as a whole.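 For each line, cells grew in 96-well plates with the test compound present at a single concentration for 48 hours.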 Values without a mark were called inactive. Active and inactive are the calls of the source.

Each molecule was assayed on A498 renal (assay: NCI-60 one-dose screen, 48 h (100 = growth as untreated, 0 = no growth, -100 = all killed)). Settings: 10 µM unless noted.
Experimental: Growth inhibition of the A498 human tumor cell line is measured as a screen for anti-cancer activity. Cells are grown in 96 well plates and exposed to the test compound for 48 hours. Compounds are tested at a single concentration, which is 10^-5 M for most compounds. The reported endpoint is percent growth (GI% or GIPRCNT), where numbers from 0 - 100% represent growth inhibition, and numbers from -100% - 0 represent cell death. For example, a value of 40 represents 60% growth inhibition. A value of 0 means no net growth occurred over the course of the experiment. A value of -40 indicates 40% of cells at the beginning of the experiment died by the end of the experiment. A value of -100 means all cells are dead at the end of the experiment.
NCI-60 Human Tumor Cell Lines Screen was performed using the standard one-dose NCI protocol, which is described in more detail at https://dtp.cancer.gov/discovery_development/nci-60/default.htm.
Compounds with GIPRCNT values below 10 were considered active. Activity score was based on GIPRCNT using the following formula: […]
Score is 0 for GIPRCNT values of 100 or above, 50 for GIPRCNT values of 0, and 100 for GIPRCNT values of -100.

| Structure (SMILES) | growth |
| --- | --- |
| O=C1[C@@H]2Cc3c([nH]c4ccccc34)[C@@H](c3ccc(Cl)cc3)N2C(=O)CN1C1CCN(Cc2c(F)cccc2F)CC1 | 60% |
| CC1(C)CC[C@]2(C(=O)O)CC[C@]3(C)C(=CC[C@@H]4[C@@]5(C)CC[C@H](NOCCCN)C(C)(C)[C@@H]5CC[C@]43C)[C@@H]2C1 | 110% |
| COc1cc2cc(Oc3ccc(NC(=O)c4cc(C(F)(F)F)cc(C(F)(F)F)c4)cc3)c(C)nc2cc1OCCN1CCOCC1 | 55% |
| C#C[C@]1(O)CC[C@H]2[C@@H]3CC=C4c5sc(N6CCN(C)CC6)nc5CC[C@]4(C)[C@H]3CC[C@@]21C | 86% |
| CC/C(=C(/c1ccc(Cl)cc1)c1ccc(OCCN)cc1)c1ccccc1 | 92.9% |
| CCOC(=O)c1ccc(NC2=CC(=O)C(C)=C(C)C2=O)cc1 | 84.3% |
| CN(C)CCNc1ccc2ncc(C#Cc3cncc(C(=O)Nc4ccc(CN5CCN(C)CC5)c(C(F)(F)F)c4)c3)n2n1 | 87.7% |
| O=C(CSc1nnc(-c2ccc(Cl)cc2)n1-c1ccccc1)Nc1cccc(F)c1 | 57.9% |
| O=C(Nc1ccc(Cl)c(C(F)(F)F)c1)Nc1ccc2c(ccn2C(=O)c2cccc(F)c2)c1 | 70.3% |
| COc1ccc2c(c1)c(/C=N/Nc1ccnc3cc(Cl)ccc13)cn2C | -90% (active) |
| Cc1ccc(S(=O)(=O)NCCCNc2nccc(-c3[nH]c(-c4ccccc4)nc3-c3ccc(F)c(O)c3)n2)cc1 | 76.3% |
| CCN1CCN(c2ccc(NC(=O)Nc3ccc4c(ccn4-c4ccnc(C(=O)NC)c4)c3)cc2C(F)(F)F)CC1 | 81.1% |
| COc1ccccc1/C=C1\Oc2ccc(O)c(O)c2C1=O | 85.1% |
| CCN(CC)c1ccc(/C=N/NC(=O)c2ccc(NS(C)(=O)=O)cc2)cc1 | 40.1% |
| N#Cc1cccc(-c2cc(-c3ccc4c(c3)OCCO4)[nH]n2)c1 | 28.4% |
| Brc1ccc2[nH]cc(-c3nn4cc(-c5nccs5)nc4s3)c2c1 | 47.5% |
| COc1ccc(OC)c(NC(=O)CCCCCCNC(=O)C(O)(O)C(F)(F)F)c1 | 38.3% |
| CC(=O)OCCCCN1C=C/C(=C\C(=O)n2ccc3ccccc32)c2ccccc21 | 121% |
| CCC(=C(c1ccc(OCCN(C)C)cc1)c1ccc(OCCN(C)C)cc1)c1ccc(Cl)cc1 | -23.3% (active) |
| CCc1cc(O)ccc1Nc1cc(-c2ccc(-n3cccn3)cc2)[nH]n1 | 92.9% |

| Structure (SMILES) | growth |
| --- | --- |
| Brc1cccc(-c2cc(-c3cnc4c(c3)OCCO4)n[nH]2)c1 | 50.6% |
| CN1CC[C@@H]2[C@@]3(C)CC[C@H](O)C(C)(C)[C@@H]3CC[C@@]2(C)[C@]2(C)CC[C@@]3(CO)CCC(C)(C)C[C@@H]3C12 (stereo not given in full) | 97.1% |
| CNC(=O)c1cc(-n2ccc3cc(NC(=O)Nc4ccc(N5CCN(C)CC5)c(C(F)(F)F)c4)ccc32)ccn1 | 87.9% |
| CC(=O)N1N=C(c2cc3ccccc3oc2=O)CC1c1cn(-c2ccccc2)nc1-c1ccc(C)cc1 (stereo not given) | 101% |
| C/C(=N\NC(=O)/C=C/CC(=O)O)c1nnn(-c2ccc([N+](=O)[O-])cc2)c1C | 110% |
| CCOC(=O)c1cccc(NC2=C(Cl)C(=O)c3nc(C)ccc3C2=O)c1 | 88.8% |
| COc1cc2oc(-c3cccc(NC(=O)[C@@H](N)C(C)C)c3)cc(=O)c2c(OC)c1OC | 95.7% |
| CN1CCN(c2ccc(Nc3nc(NCCNS(=O)(=O)c4ccccc4)c4sccc4n3)cc2)CC1 | 101% |
| CC(C)NC(=O)c1cc(-c2ccc(NC(=O)Nc3ccc(F)c(C(F)(F)F)c3)cc2)nc2cccnc12 | 89.7% |
| Clc1ccc2[nH]cc(-c3nn4cc(-c5cccnc5)nc4s3)c2c1 | 109% |
| CC(=O)OC[C@]12CC[C@@H](C(=O)/C=C/c3cccnc3)[C@@H]1[C@H]1CC[C@@H]3[C@@]4(C)CC[C@H](OC(C)=O)C(C)(C)[C@@H]4CC[C@@]3(C)[C@]1(C)CC2 | -47.7% (active) |
| C#CCN(C)CCCOc1ccc(NC(=O)CCCCCCC(=O)NO)cc1Cl | -12.1% (active) |
| Cn1cc(-c2cc3ncnc(Nc4ccc(NC(=O)Nc5cc(C(C)(C)C)on5)cc4)c3s2)cn1 | 16.4% |
| COC(=O)c1ccc(NC2=C(Cl)C(=O)c3nc(C)ccc3C2=O)cc1 | 77.9% |
| O=S(=O)(Oc1ccc(-c2cn3ccoc3n2)cc1)c1cccc(C(F)(F)F)c1 | 88.8% |
| O=C(CCCCCCNC(=O)C(O)(O)C(F)(F)F)Nc1ccc(-c2ccccc2)cc1 | -7.85% (active) |
| O=C(CSc1nnc(-c2cccs2)n1-c1ccccc1)Nc1ccccc1 | 84.9% |
| NC1CC2(CCN(c3cnc(C(=O)Nc4cc(F)cc5cccnc45)cn3)CC2)C1 | 74.3% |
| COc1ccc2c(c1)c(-c1nnc(N)nc1-c1c[nH]c3ccc(F)cc13)cn2C | 27.5% |
| O=C1c2ccccc2C23C(=C(c4cncnc4)c4ccccc42)CCCN13 (stereo not given) | 96.4% |
